Neddyl block – inhibitors of cullin neddylation, primary screen, biochemical, TR-FRET, uHTS, NAE and Ubc12 | NEDD8-conjugating enzyme Ubc12 (Homo sapiens) + NEDD8-activating enzyme E1 regulatory … | inhibition, % at 25 µM | 0.58% of 360,000 active; in the data active = inhibition above about 36%
A3G deaminase – APOBEC3G DNA deaminase inhibitors, primary screen, biochemical, fluorescence, single-stranded DNA substrate, uHTS; AID 493012, 2011; inhibition, % at 20 µM; 0.28% of 330,000 active; DNA dC->dU-editing enzyme APOBEC-3G (Homo sapiens), Q9HC16; recombinant A3G, ssDNA deamination FAM/TAMRA fluorescence;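 active = inhibition of at least 40% at 20 µM, with no more than 30% in the related APOBEC3A deaminase screen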;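 also: plate controls were DMSO wells with A3G for no effect and wells lacking A3G enzyme for full effect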
Target sequence (Q9HC16 whole entry, looked up): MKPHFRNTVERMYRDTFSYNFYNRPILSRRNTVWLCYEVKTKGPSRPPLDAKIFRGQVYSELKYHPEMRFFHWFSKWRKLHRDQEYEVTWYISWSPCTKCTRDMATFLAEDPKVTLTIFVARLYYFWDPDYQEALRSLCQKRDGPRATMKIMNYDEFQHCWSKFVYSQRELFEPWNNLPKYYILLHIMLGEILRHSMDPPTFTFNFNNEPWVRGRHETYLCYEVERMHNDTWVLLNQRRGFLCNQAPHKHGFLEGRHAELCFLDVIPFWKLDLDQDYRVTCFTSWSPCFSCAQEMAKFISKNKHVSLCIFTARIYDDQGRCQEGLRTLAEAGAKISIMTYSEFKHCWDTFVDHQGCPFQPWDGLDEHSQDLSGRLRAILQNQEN
PfGluPho inh – PfG6PD enzyme inhibitors, primary screen, biochemical, fluorescence intensity, uHTS; glucose-6-phosphate dehydrogenase-6-phosphogluconolactonase (Plasmodium falciparum 3D7); PfGluPho enzyme, NADPH resazurin-diaphorase fluorescence; inhibition, % at 20 µM; 0.78% of 350,000 active; AID 504690, 2011;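 active = inhibition reaching at least a set limit at 20 µM in the primary screen, cut at about 59% in these data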;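 also: 0% = DMSO wells with substrate and 100% = DMSO wells lacking glucose-6-phosphate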
GC-B act – human GC-B receptor activators, primary screen, HEK293 GC-B cells, cGMP TR-FRET, EC30 CNP; 0% at EC30 CNP, 100% saturating CNP; AID 1920062, 2024; Atrial natriuretic peptide receptor 2 (Homo sapiens), P20594; activation, % at 10 µM; 0.11% of 370,000 active;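 active = activation at 10 µM reaching about 35% in either raw or pattern-adjusted values, limit read from the data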
A3A deaminase – APOBEC3A ssDNA deaminase inhibitors, primary screen, selectivity assay for APOBEC3G inhibitor project, biochemical, FAM/TAMRA oligo cleavage fluorescence; AID 493011, 2011; 0.41% of 330,000 active; recombinant A3A, FAM/TAMRA ssDNA deamination fluorescence; inhibition, % at 20 µM; DNA dC->dU-editing enzyme APOBEC-3A (Homo sapiens), P31941;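 active = at least 40% inhibition at 20 µM here, with at most 30% in a related deaminase screen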;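 also: plate controls were A3A with DMSO for no effect and wells lacking A3A enzyme for full effect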
NPR1 activator – GC-A stimulated cGMP production enhancers – HEK293 GC-A cells, cGMP TR-FRET, EC30 ANP, primary screen | Atrial natriuretic peptide receptor 1 (Homo sapiens), P16066 | 0% at EC30 ANP, 100% saturating ANP | activation, % at 10 µM | 0.14% of 370,000 active; in the data active = activation above about 40%
A3G conf – APOBEC3G deaminase inhibitor retest, confirmation, biochemical, fluorescence, single-stranded DNA substrate, single concentration | shares compounds with A3G deaminase | recombinant A3G ssDNA deaminase, UDG/FAM-TAMRA fluorescence | inhibition, % at 20 µM | 72% of 890 active | AID 493152, 2011;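 active = inhibition reaching a set limit in any replicate at 20 µM, the limit being 80% of the first screen's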
UDG ctr A3G – E. coli UDG inhibitors, confirmation, counter-screen for APOBEC3G inhibitor project, biochemical, single concentration, fluorescence, FAM/TAMRA oligo | AID 504715, 2011 | UDG counterscreen | 710 tested, under 10 active | shares compounds with A3G deaminase | inhibition, % at 20 µM;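 active = compounds giving 40% or more inhibition at 20 µM in any one of the three replicates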;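 also: plate controls were DMSO wells with UDG and oligo for no effect and DMSO wells lacking both for full effect; inhibitors lower the FAM signal released by uracil excision and alkaline cleavage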
Target sequence (P12295 whole entry, looked up): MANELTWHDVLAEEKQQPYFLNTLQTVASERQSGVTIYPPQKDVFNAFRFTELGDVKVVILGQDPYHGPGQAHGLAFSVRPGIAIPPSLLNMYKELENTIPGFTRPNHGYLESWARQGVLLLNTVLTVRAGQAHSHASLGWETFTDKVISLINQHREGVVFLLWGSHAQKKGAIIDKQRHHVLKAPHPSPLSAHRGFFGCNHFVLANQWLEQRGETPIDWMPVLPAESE
Starred values were filed as active, the others as inactive. The list is not random: actives were taken first. Their share in the collection is about 2%.

What do the screens show for `Cc1c(/C=N/Nc2ccc(F)cc2)c(O)n(C)c(=O)c1C#N`?
Neddyl block: 22; A3G deaminase: 64*; PfGluPho inh: 11; GC-B act: 4; A3A deaminase: -1; NPR1 activator: 2; A3G conf: -1; UDG ctr A3G: -3

Results for O=C(NCc1nnc(SCC(=O)N2CCCCCC2)o1)c1ccco1 ?
Neddyl block: 10; A3G deaminase: 77*; PfGluPho inh: -16; GC-B act: 7; A3A deaminase: -1; NPR1 activator: 2; A3G conf: 3; UDG ctr A3G: 6

How did CCNC(=O)N(C)[C@H]1C[C@H]2c3[nH]c4cccc(-c5ccc6c(c5)OCO6)c4c3CCN2C[C@H]1[C@H](C)O do in these assays?
GC-B act: 0; NPR1 activator: 6

Results for O=C(COC(=O)CCCN1C(=O)c2cccc3cccc(c23)C1=O)Nc1cccc(C(F)(F)F)c1 ?
Neddyl block: -28; A3G deaminase: 56*; PfGluPho inh: -15; GC-B act: 1; A3A deaminase: 0; NPR1 activator: 0; A3G conf: 0

What do the screens show for `CCOC(=O)c1c(NC(=O)CSc2nnc(-c3ccc(OC)cc3)o2)sc2c1CCC2`?
Neddyl block: -8; A3G deaminase: -2; PfGluPho inh: -5; GC-B act: -11; A3A deaminase: -3; NPR1 activator: -2

What do the screens show for `Cc1cc(=O)oc2c(C)c(OC(C)C(=O)NCC3CCC(C(=O)O)CC3)ccc12` (configuration not stated)?
Neddyl block: 37; A3G deaminase: -3; PfGluPho inh: 19; GC-B act: -3; A3A deaminase: -1; NPR1 activator: 2

What do the screens show for `Cc1ccc(-n2c(CCc3nc4ccccc4[nH]3)n[nH]c2=S)cc1`?
Neddyl block: 0; A3G deaminase: 52*; PfGluPho inh: 41; GC-B act: -3; A3A deaminase: 4; NPR1 activator: -2; A3G conf: 27

What do the screens show for `COc1ccc(-c2nnc(SCC(=O)Nc3ccc(S(=O)(=O)Nc4cc(C)nc(C)n4)cc3)n2-c2ccc(OC)cc2)cc1`?
GC-B act: 5; NPR1 activator: -1

How did COC(=O)C12C=C3CC(C)=C3C(=O)N1Cc1[nH]c3ccccc3c1C2 (configuration not stated) do in these assays?
GC-B act: 13; NPR1 activator: -2

Results for O=C(c1ccccc1)N1CCC2CCN(CCc3ccccc3)CC21 (configuration not stated) ?
GC-B act: -6; NPR1 activator: 0

Results for COCCCn1c(=NC(=O)c2ccccc2)c(C#N)cc2c(=O)n3cccc(C)c3nc21 ?
A3G deaminase: 46*; PfGluPho inh: -1; GC-B act: 3; A3A deaminase: -4; NPR1 activator: 16; A3G conf: 1; UDG ctr A3G: -5

What do the screens show for `CCOc1ccc(C2=Nc3ccc(Br)cc3C(c3ccc(N4CCOCC4)cc3)=NN2)cc1`?
A3G deaminase: -5; PfGluPho inh: 4; GC-B act: -7; A3A deaminase: -6; NPR1 activator: 3

Results for COC(=O)[C@H](CC(C)C)NC(=O)c1cc2c(cn1)[nH]c1ccccc12 ?
Neddyl block: 20; A3G deaminase: 58*; PfGluPho inh: 40; GC-B act: 4; A3A deaminase: 1; NPR1 activator: 7; A3G conf: 63*

Results for COc1cc2cc3c(N)c(C(=O)Nc4sc(C)c(C)c4C#N)sc3nc2cc1OC ?
Neddyl block: -1; A3G deaminase: 48*; PfGluPho inh: -6; GC-B act: -3; A3A deaminase: 19; NPR1 activator: -3; A3G conf: 27*; UDG ctr A3G: 4

Results for O=C(O)CNS(=O)(=O)c1ccc2c3c(cccc13)C(=O)N2 ?
A3G deaminase: 2; PfGluPho inh: 16; GC-B act: 7; A3A deaminase: 5; NPR1 activator: 4

Results for Cc1c(C(=O)NCC(c2ccco2)N(C)C)oc2c(Cl)cccc12 (configuration not stated) ?
Neddyl block: 9; A3G deaminase: -9; PfGluPho inh: 3; GC-B act: 5; A3A deaminase: -1; NPR1 activator: -3

Results for Cc1occc1-c1n[nH]c(=S)n1-c1ccccc1 ?
Neddyl block: -27; A3G deaminase: 42*; PfGluPho inh: 20; GC-B act: 1; A3A deaminase: -2; NPR1 activator: 2; A3G conf: 14*; UDG ctr A3G: -5

How did COC(=O)[C@]12C[C@H](CC(=O)N3CCN(C(=O)c4ccco4)CC3)C(=O)N(Cc3ccc(Cl)cc3Cl)C1=C[C@H](C1CCCC1)O[C@@H]2C do in these assays?
GC-B act: -19; NPR1 activator: -24

What do the screens show for `CC(C)CC(=O)N[C@H](C(=O)N[C@H](C(=O)N[C@@H](CC(C)C)[C@@H](O)CC(=O)N[C@@H](C)C(=O)N[C@@H](CC(C)C)[C@@H](O)CC(=O)O)C(C)C)C(C)C`?
Neddyl block: 1; A3G deaminase: 75*; PfGluPho inh: 1; GC-B act: 1; A3A deaminase: 6; NPR1 activator: 1; A3G conf: 16

What do the screens show for `COc1cc(/C=N/n2c(COc3ccccc3)n[nH]c2=S)cc(Br)c1O`?
Neddyl block: 18; A3G deaminase: 46*; PfGluPho inh: 31; GC-B act: -2; A3A deaminase: 1; NPR1 activator: -5; A3G conf: 70*; UDG ctr A3G: -2

How did Cc1cccc(C)c1OCc1n[nH]c(=S)n1N do in these assays?
Neddyl block: 10; A3G deaminase: 40*; PfGluPho inh: 17; GC-B act: -5; A3A deaminase: 3; NPR1 activator: 1; A3G conf: 54*; UDG ctr A3G: -3

What do the screens show for `O=C(Nc1ccc(Cl)c(Cl)c1)C1CCCN1S(=O)(=O)c1cccc2cccnc12` (configuration not stated)?
GC-B act: -12; NPR1 activator: -7

Results for CC(/C=N/n1c(-c2ccco2)n[nH]c1=S)=C\c1ccco1 ?
Neddyl block: -8; A3G deaminase: 62*; PfGluPho inh: 22; GC-B act: 1; A3A deaminase: 17; NPR1 activator: -3; A3G conf: 58*; UDG ctr A3G: -3

Results for Cc1cc(Nc2ccc([N+](=O)[O-])cc2)nc2ccccc12 ?
Neddyl block: -9; A3G deaminase: -5; PfGluPho inh: 9; GC-B act: -2; A3A deaminase: -1; NPR1 activator: 4
